14 compounds from PubChem BioAssay (NCATS) can be followed below.

The subject of one test is ICS. In words: qHTS profiling for inhibitors of Plasmodium falciparum proliferation (AID 504749). Conditions: P. falciparum in erythrocytes, SYBR Green DNA, 72 h; series mostly up to 28.7 µM. In short, it runs like this:
(§1)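 Quantitative HTS: compounds pinned into medium, infected erythrocytes added (0.3% parasitemia, 2.5% hematocrit), 72 h culture at 37 C under 5% CO2. Saponin/Triton lysis with SYBR Green I, overnight RT, then fluorescence read.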

The next test has as its system JCK. The description is as above. The following applies: P. falciparum in erythrocytes, SYBR Green DNA, 72 h; series mostly up to 28.7 µM. In short, it runs like this: as §1
The test system of a further test is PC15. The test is described as above. Conditions: P. falciparum in erythrocytes, SYBR Green DNA, 72 h; series mostly up to 28.7 µM. In short, it runs like this:
as §1

For the next test, the system named is PC26. Described as above. Conditions: P. falciparum in erythrocytes, SYBR Green DNA, 72 h; series mostly up to 28.7 µM. The gist of the method: as §1
A further test has as its system PC49. The test is described as above. Conditions: P. falciparum in erythrocytes, SYBR Green DNA, 72 h; series mostly up to 28.7 µM. The gist of the method:
as §1

The test system of a further test is SC27B. The description is as above. The following applies: P. falciparum in erythrocytes, SYBR Green DNA, 72 h; series mostly up to 28.7 µM. In short, it runs like this: as §1
The test system of a further test is TAB113. The test is described as above. Conditions: P. falciparum in erythrocytes, SYBR Green DNA, 72 h; series mostly up to 28.7 µM. The gist of the method:
as §1

The test system of a further test is W2. The test is described as above. The following applies: P. falciparum in erythrocytes, SYBR Green DNA, 72 h; series mostly up to 28.7 µM. In short, it runs like this:
as §1

For a further test, the system named is KB-3-1. Description: Cytotoxic Profiling of Annotated Libraries Using Quantitative High-Throughput Screening (AID 1296008). As to max response: % is scaled to controls: 0 for no effect and ±100 for the full control effect. The following applies: Five cell lines viability, CellTiter-Glo ATP luminescence, 48-72 h; max response: hits give low values. The gist of the method:
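Compounds were pin-transferred onto cells and incubated 48 or 72 hr at 37 degree Celsius, 95% humidity. CellTiter-Glo was added, plates sat 10 min at room temperature, then ATP-coupled luminescence was imaged as the viability read-out.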
In general terms: In ATP-based viability assays light output follows the ATP content of the culture.

Another test relates to P93_24. In words: qHTS profiling for inhibitors of Plasmodium falciparum proliferation (AID 504749). Conditions: P. falciparum in erythrocytes, SYBR Green DNA, 72 h; series mostly up to 28.7 µM. In short, it runs like this: as §1
On the technique in general: Quantitative high-throughput screening tests each substance at several concentrations.

For the next test, the system named is P94_40. The test is described as above. Conditions: P. falciparum in erythrocytes, SYBR Green DNA, 72 h; series mostly up to 28.7 µM. The gist of the method: as §1
The next test deals with PAD. Described as above. The following applies: P. falciparum in erythrocytes, SYBR Green DNA, 72 h; series mostly up to 28.7 µM. The gist of the method: as §1
Another test relates to TAB109. The test is described as above. Conditions: P. falciparum in erythrocytes, SYBR Green DNA, 72 h; series mostly up to 28.7 µM. The gist of the method:
as §1

The subject of a further test is N140. Described as above. The following applies: P. falciparum in erythrocytes, SYBR Green DNA, 72 h; series mostly up to 28.7 µM. The gist of the method:
as §1

The subject of the next test is TAB165. The test is described as above. Conditions: P. falciparum in erythrocytes, SYBR Green DNA, 72 h; series mostly up to 28.7 µM. In short, it runs like this: as §1

Results filed as inconclusive are left out. Unmarked numbers belong to inactive results. The source made the active and inactive calls. Calls follow the shape of the dose curve; as a rule, active = well fitted inhibition curve with a large enough effect; inconclusive = small, poorly fitted or top-dose-only effect; inactive = flat fitted curve, though single readings scatter.
Also: nearly all actives have a fitted effect of over 60% in size.
Potency is read from the fitted curve at half-maximal effect.

Take `Cn1c(=O)c2c(ncn2CCOC(=O)C(C)(C)Oc2ccc(Cl)cc2)n(C)c1=O`: the Potency result with ICS, in the test with JCK, in the test with PC15, in the test with PC26, in the test on PC49 and in the test on SC27B was “inactive” each time. Besides, the Potency result in the test with TAB113 and in the test on W2 was “inactive” throughout. Further, the max response in the test with KB-3-1 was -10.9%.
In the case of `CC(C)(C)CC(C)(C)c1ccc(OCCO)cc1`, the Potency entry with ICS, in the test with JCK, in the test on P93_24, in the test with P94_40, with PAD and in the test on PC15 was “inactive” in each case. Moreover, the Potency entry with PC26, in the test on PC49, with SC27B, in the test with TAB109, in the test on TAB113 and with W2 was “inactive” in each case. In the test with KB-3-1, the max response was -16.2%.
`COc1ccccc1N1CCN(CCCC(=O)c2ccc(F)cc2)CC1`: the Potency entry in the test on JCK, with N140, with P93_24, in the test with P94_40, in the test with PAD and in the test with PC15 was “inactive” each time. In addition, the Potency entry in the test on PC26, in the test on PC49, with SC27B, in the test on TAB109, in the test on TAB113 and with TAB165 was “inactive” throughout. For the same compound, the max response in the test on KB-3-1 is -4.67%.
Turning to `COc1cc(NCCCC(C)N)c2ncccc2c1` (stereo not drawn), the Potency was 0.891 µM (active) in the test with ICS; 5.62 µM (active) in the test with N140; 2.24 µM (active) in the test with P93_24; 4.47 µM (active) in the test on P94_40; 0.398 µM (active) in the test on PAD; 3.55 µM (active) in the test on PC15. The Potency with PC26 is 1.69 µM (active); in the test with SC27B, 11.2 µM (active); in the test with TAB109, 4.47 µM (active); in the test on TAB113, 8.91 µM (active); in the test with TAB165 it was 2.24 µM (active); in the test on W2 it was 1.51 µM (active). Also, the Potency result in the test with PC49 is “inactive”. The max response in the test with KB-3-1 was -4.33%.
In the case of `CC(=O)N=c1sc(S(N)(=O)=O)nn1C`, the Potency entry in the test on ICS, in the test with JCK, in the test with N140, in the test with PAD, in the test with PC15 and in the test with PC26 was “inactive” each time. The Potency result in the test with PC49, in the test with SC27B, with TAB109, in the test on TAB113, with TAB165 and in the test on W2 was “inactive” in each case. Further, the max response in the test with KB-3-1 was 21.5%.
Turning to `CC(C)OC(=O)Nc1ccc2nc(-c3cscn3)[nH]c2c1`, the Potency entry in the test on JCK, in the test with N140, with P93_24, in the test on P94_40, with PAD and with PC15 was “inactive” in each case. Moreover, the Potency result in the test on PC26, in the test on PC49, with SC27B, in the test on TAB109, with TAB113 and in the test on TAB165 was “inactive” throughout. Further, the Potency result with W2 is “inactive”. Moreover, the Potency with KB-3-1 was 5.8 µM (active).
Regarding `O=[N+]([O-])c1c(Cl)cccc1-c1c[nH]cc1Cl`, the Potency entry in the test on JCK, in the test on N140, in the test with P93_24, in the test on PAD, with PC15 and in the test with PC26 was “inactive” in each case. For the same compound, the Potency result in the test with PC49, in the test with SC27B, in the test on TAB109, in the test with TAB113 and with TAB165 was “inactive” each time. The max response in the test on KB-3-1 is 2.84%.
Take `Cc1cc(-c2ccc(N=Nc3c(S(=O)(=O)O)cc4cc(S(=O)(=O)O)cc(N)c4c3O)c(C)c2)ccc1N=Nc1c(S(=O)(=O)O)cc2cc(S(=O)(=O)O)cc(N)c2c1O`: the Potency result in the test on JCK, in the test on PC15, in the test on PC49, in the test with SC27B, in the test on TAB113 and in the test with W2 was “inactive” throughout. Besides, the Potency in the test with TAB165 was 12.6 µM (active); with KB-3-1, 9.2 µM (active).
`CCN(CC)CCC(=O)N1c2ccccc2Sc2ccc(Cl)cc21`: the Potency result in the test on JCK and in the test on N140 was “inactive” in each case. For the same compound, the Potency is 3.98 µM (active) in the test with P93_24, 5.01 µM (active) in the test on P94_40, 11.2 µM (active) with PC49 and 3.38 µM (active) in the test on W2. The max response with KB-3-1 was 24.4%.
For `NCCN`, the Potency result in the test with ICS, with JCK, in the test with N140, in the test on P93_24, with P94_40 and with PAD was “inactive” throughout. Moreover, the Potency entry in the test with PC15, in the test with PC26, in the test with PC49, in the test with SC27B, in the test with TAB109 and with TAB113 was “inactive” in each case. For the same compound, the Potency entry in the test on TAB165 and in the test with W2 was “inactive” throughout.
On to `CCCc1nc(C(C)(C)O)c(C(=O)OCc2oc(=O)oc2C)n1Cc1ccc(-c2ccccc2-c2nn[nH]n2)cc1`, for which the Potency entry in the test on JCK, with N140, in the test on P93_24, in the test with P94_40, in the test with PAD and with PC15 was “inactive” each time. In addition, the Potency entry in the test with PC26, in the test on PC49, in the test with SC27B, in the test with TAB109, in the test with TAB113 and with TAB165 was “inactive” throughout. Moreover, the Potency result with W2 is “inactive”. Besides, the max response with KB-3-1 is -0.562%.
Take `CCOC(=O)C1=C(COCCN)NC(C)=C(C(=O)OC)C1c1ccccc1Cl` (stereo not drawn): the Potency entry with JCK, with PAD, in the test with PC15, with PC26, in the test with PC49 and in the test on SC27B was “inactive” in each case. In addition, the Potency entry in the test with TAB109 and with TAB113 was “inactive” in each case.
Turning to `C[C@H]1O[C@@H](O[C@H]2[C@@H](O)C[C@H](O[C@H]3[C@@H](O)C[C@H](O[C@H]4CC[C@@]5(C)[C@H](CC[C@@H]6[C@@H]5C[C@@H](O)[C@]5(C)[C@@H](C7=CC(=O)OC7)CC[C@]65O)C4)O[C@@H]3C)O[C@@H]2C)C[C@H](O)[C@@H]1O`, the Potency entry with ICS, in the test on JCK, with N140, with P93_24, in the test with P94_40 and with PAD was “inactive” in each case. For the same compound, the Potency result with PC49, with SC27B, in the test with TAB109, in the test on TAB113 and with TAB165 was “inactive” each time.
In the case of `CNC(=O)[C@H](Cc1c[nH]c2ccccc12)NC(=O)[C@@H](CC(=O)NO)CC(C)C`, the Potency entry in the test with JCK, in the test with PC15, in the test with PC26, in the test on PC49, with SC27B and in the test on TAB113 was “inactive” throughout. Further, the Potency in the test with W2 was 15.1 µM (active). The max response in the test on KB-3-1 was -8.09%.
